# Measured values as given in PubChem BioAssay (EPA / NIEHS).
# Where “and” joins values, the source holds several entries; their conditions need not be identical. Equal entries are not always repeated. Inconclusive results are not listed. More than one record can exist for a structure, and the calls need not agree. Calls of active or inactive are those of the source. How the source made its calls, unless noted: active means hit-call score of the fitted dose curve at least 0.9, where 1 is the maximum; inconclusive means response in the unintended direction; inactive means score below 0.9.
# What was measured:
# [1] = target: human CYP2C8, CYP2C8 (gene 1558) (UniProt P10632); test: NVS_ADME_hCYP2C8: NovaScreen (NVS) CYP450-related Enzyme Activity (ADME) Assay for human CYP2C8 (AID 2283104; active means hit-call score of the fitted dose curve at least 0.9, where 1 is the maximum; inactive means score below 0.9)
# Summary of the method: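 Recombinant human CYP2C8 with fluorogenic substrate, 0.5 h, fluorescence intensity; signal loss fitted versus acetonitrile. Screened in duplicate at 10 uM, then actives run in concentration-response up to 20 uM.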
# [2] = target: human CYP2D6, CYP2D6 (gene 1565) (UniProt P10635); test: NVS_ADME_hCYP2D6: NovaScreen (NVS) CYP450-related Enzyme Activity (ADME) Assay for human CYP2D6 (AID 2283107)
# Summary of the method: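 Cell-free assay using recombinant human CYP2D6 expressed in insect cells, with a fluorogenic substrate read after 1 h. Primary screen in duplicate at 10 uM; actives followed up in concentration series. Loss of signal fitted relative to acetonitrile.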
# [3] = target: Cytochrome P450 2C19 (Homo sapiens) (UniProt P33261); test: NVS_ADME_hCYP2C19: NovaScreen (NVS) CYP450-related Enzyme Activity (ADME) Assay for human CYP2C19 (AID 2283113);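 on AC50: potency for inhibition seen as loss of fluorescent signal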
# Summary of the method: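 Cell-free recombinant human CYP2C19 from insect cells, fluorescent substrate; activity read by fluorescence intensity 1 h after dosing. Primary screen in duplicate at 10 uM; actives retested in concentration series. Signal loss versus acetonitrile negative control.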
# [4] = target: human CYP2C9, CYP2C9 (gene 1559) (UniProt P11712); test: NVS_ADME_hCYP2C9: NovaScreen (NVS) CYP450-related Enzyme Activity (ADME) Assay for human CYP2C9 (AID 2283108)
# Summary of the method: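 Fluorescence readout of CYP2C9 activity (SF9-expressed human enzyme) at 0.75 h. The primary screen used 10 uM in duplicate, with concentration-response follow-up for actives; acetonitrile was the negative control.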
# [5] = target: Cytochrome P450 3A4 (Homo sapiens) (UniProt P08684); test: NVS_ADME_hCYP3A4: NovaScreen (NVS) CYP450-related Enzyme Activity (ADME) Assay for human CYP3A4 (AID 2283110)
# Summary of the method: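 Compounds were first screened in duplicate at 10 uM against recombinant CYP3A4 produced in insect cells, then actives were run in concentration series. Enzyme activity was measured by fluorescence after 0.33 hour, with acetonitrile as baseline.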
# [6] = target: rat CYP2A1, Cyp2a1 (gene 24894) (UniProt P11711); test: NVS_ADME_rCYP2A1: NovaScreen (NVS) CYP450-related Enzyme Activity (ADME) Assay for rat CYP2A1 (AID 2283114; active means hit-call score of the fitted dose curve at least 0.9, where 1 is the maximum; inactive means score below 0.9)
# Summary of the method: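 Recombinant rat CYP2A1, cell-free, fluorogenic substrate turnover read by fluorescence intensity 0.75 h after dosing. Primary screen at 10 uM in duplicate; actives rerun as concentration-response up to 20 uM; loss of signal versus acetonitrile control.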
# [7] = target: rat CYP2A2, Cyp2a2 (gene 24895) (UniProt P15149); test: NVS_ADME_rCYP2A2: NovaScreen (NVS) CYP450-related Enzyme Activity (ADME) Assay for rat CYP2A2 (AID 2283116)
# Summary of the method: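 Cell-free recombinant rat CYP2A2 activity with fluorogenic substrate, fluorescence read 0.2 h after dosing. Chemicals screened at 10 uM in duplicate, hits then run in concentration-response up to 20 uM; signal loss versus acetonitrile baseline.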
# rat CYP2B1, gene 24300 = test: NVS_ADME_rCYP2B1: NovaScreen (NVS) CYP450-related Enzyme Activity (ADME) Assay for rat CYP2B1 (AID 2283117)
# Summary of the method: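 Recombinant rat CYP2B1 with fluorogenic substrate, read at 0.75 h. Primary screen in duplicate at 10 uM; compounds meeting threshold (e.g., 30% inhibition) re-run in concentration-response up to 20 uM. Fitted against acetonitrile control.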
# [8] = target: rat CYP2C11, Cyp2c11 (gene 29277) (UniProt P08683); test: NVS_ADME_rCYP2C11: NovaScreen (NVS) CYP450-related Enzyme Activity (ADME) Assay for rat CYP2C11 (AID 2283118)
# Summary of the method: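 Cell-free recombinant rat enzyme with fluorescent substrate; readout 0.33 h after dosing, loss of signal versus acetonitrile control. Initial duplicate single-point at 10 uM; actives rerun in concentration series.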
# [9] = target: rat CYP2C13, Cyp2c13 (gene 171521) (UniProt P20814); test: NVS_ADME_rCYP2C13: NovaScreen (NVS) CYP450-related Enzyme Activity (ADME) Assay for rat CYP2C13 (AID 2283121)
# Summary of the method: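 Recombinant rat CYP2C13 with fluorogenic substrate, 0.75 h cell-free incubation; primary screen in duplicate at 10 uM, actives followed in concentration series. Fluorescence loss relative to acetonitrile control indicates inhibition.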
# rat CYP3A1, gene 25642 = test: NVS_ADME_rCYP3A1: NovaScreen (NVS) CYP450-related Enzyme Activity (ADME) Assay for rat CYP3A1 (AID 2283126)
# Summary of the method: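 Cell-free recombinant CYP assay with fluorescent substrate, read 0.5 h after dosing. Screened at 10 uM in duplicate, hits at up to 20 uM in concentration-response; loss of signal versus acetonitrile baseline.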
# [10] = target: rat CYP3A2, Cyp3a2 (gene 266682) (UniProt P05183); test: NVS_ADME_rCYP3A2: NovaScreen (NVS) CYP450-related Enzyme Activity (ADME) Assay for rat CYP3A2 (AID 2283128)
# Summary of the method: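 Cell-free rat CYP3A2 enzyme assay with fluorescent substrate, read 0.5 h after dosing. Primary duplicate screen at 10 uM; actives run in concentration-response up to 20 uM, relative to acetonitrile baseline.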
# [11] = target: human CYP2J2, CYP2J2 (gene 1573) (UniProt P51589); test: NVS_ADME_hCYP2J2: NovaScreen (NVS) CYP450-related Enzyme Activity (ADME) Assay for human CYP2J2 (AID 2283106)
# Summary of the method: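 Cell-free assay of recombinant CYP2J2 with a fluorogenic substrate, read 1 h after dosing; loss of signal versus acetonitrile. Primary screen at 10 uM in duplicate, then concentration-response up to 20 uM for chemicals passing threshold (e.g., 30% inhibition).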
# [12] = target: rat CYP2D2, Cyp2d26 (gene 25053) (UniProt P10634); test: NVS_ADME_rCYP2D2: NovaScreen (NVS) CYP450-related Enzyme Activity (ADME) Assay for rat CYP2D2 (AID 2283124)
# Summary of the method: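 Recombinant rat CYP2D2 in a cell-free fluorogenic activity assay, fluorescence read 0.75 h after dosing. Primary screen in duplicate at 10 uM; actives re-run singly in concentration-response to 20 uM, relative to acetonitrile.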
# [13] = target: rat CYP2D1, Cyp2d1 (gene 266684) (UniProt P10633); test: NVS_ADME_rCYP2D1: NovaScreen (NVS) CYP450-related Enzyme Activity (ADME) Assay for rat CYP2D1 (AID 2283122)
# Summary of the method: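 Cell-free fluorescence enzyme-activity assay on extracted rat CYP2D1 protein, read 0.75 h after dosing. Primary screen in duplicate at 10 uM; qualifying chemicals then run in concentration-response to 20 uM max, loss-of-signal versus acetonitrile baseline.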
# rat CYP2C6, gene 293989 = test: NVS_ADME_rCYP2C6: NovaScreen (NVS) CYP450-related Enzyme Activity (ADME) Assay for rat CYP2C6 (AID 2283120)
# Summary of the method: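 Cell-free recombinant rat CYP2C6 with fluorogenic substrate, read by fluorescence 1 h after dosing; acetonitrile as negative control. Primary screen at 10 uM in duplicate, actives then in concentration-response up to 20 uM.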
# [14] = target: human CYP1A2, CYP1A2 (gene 1544) (UniProt P05177); test: NVS_ADME_hCYP1A2: NovaScreen (NVS) CYP450-related Enzyme Activity (ADME) Assay for human CYP1A2 (AID 2283102)
# Summary of the method: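 Recombinant human CYP1A2 from insect cells, cell-free, fluorogenic substrate; read 0.5 h after dosing with loss of fluorescence signal indicating inhibition. Primary screen in duplicate at 10 uM, acetonitrile as negative control.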
# Chain of human CYP1A2, CYP1A2 (gene 1544) (P05177 whole entry, looked up): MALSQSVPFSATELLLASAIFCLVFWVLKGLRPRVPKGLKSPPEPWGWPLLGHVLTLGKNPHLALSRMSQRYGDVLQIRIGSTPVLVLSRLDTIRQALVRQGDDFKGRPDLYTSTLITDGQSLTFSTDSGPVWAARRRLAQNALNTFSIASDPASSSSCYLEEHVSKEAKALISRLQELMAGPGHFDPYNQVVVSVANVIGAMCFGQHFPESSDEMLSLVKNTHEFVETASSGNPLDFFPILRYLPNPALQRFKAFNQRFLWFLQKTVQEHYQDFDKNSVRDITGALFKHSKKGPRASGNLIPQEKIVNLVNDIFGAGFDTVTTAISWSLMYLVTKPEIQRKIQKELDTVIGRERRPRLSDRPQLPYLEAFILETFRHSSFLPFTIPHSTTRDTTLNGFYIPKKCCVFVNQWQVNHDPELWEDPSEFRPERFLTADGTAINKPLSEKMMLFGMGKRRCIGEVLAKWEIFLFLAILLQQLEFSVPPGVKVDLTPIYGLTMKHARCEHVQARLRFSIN
# Chain of Cytochrome P450 3A4 (Homo sapiens) (P08684 whole entry, looked up): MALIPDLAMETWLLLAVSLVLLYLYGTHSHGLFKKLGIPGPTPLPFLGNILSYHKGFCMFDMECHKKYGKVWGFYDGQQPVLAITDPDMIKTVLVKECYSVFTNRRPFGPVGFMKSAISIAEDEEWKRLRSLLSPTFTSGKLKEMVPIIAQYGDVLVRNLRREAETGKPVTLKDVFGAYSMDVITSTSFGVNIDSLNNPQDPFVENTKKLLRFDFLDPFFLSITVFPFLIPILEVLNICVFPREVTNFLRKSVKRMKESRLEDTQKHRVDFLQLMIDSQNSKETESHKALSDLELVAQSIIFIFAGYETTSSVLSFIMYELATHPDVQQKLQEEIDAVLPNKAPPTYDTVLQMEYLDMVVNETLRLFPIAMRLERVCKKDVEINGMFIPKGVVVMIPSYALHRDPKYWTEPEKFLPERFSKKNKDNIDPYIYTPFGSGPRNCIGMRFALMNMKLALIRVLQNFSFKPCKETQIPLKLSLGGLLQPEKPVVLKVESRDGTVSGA
# Chain of rat CYP2A2, Cyp2a2 (gene 24895) (P15149 whole entry, looked up): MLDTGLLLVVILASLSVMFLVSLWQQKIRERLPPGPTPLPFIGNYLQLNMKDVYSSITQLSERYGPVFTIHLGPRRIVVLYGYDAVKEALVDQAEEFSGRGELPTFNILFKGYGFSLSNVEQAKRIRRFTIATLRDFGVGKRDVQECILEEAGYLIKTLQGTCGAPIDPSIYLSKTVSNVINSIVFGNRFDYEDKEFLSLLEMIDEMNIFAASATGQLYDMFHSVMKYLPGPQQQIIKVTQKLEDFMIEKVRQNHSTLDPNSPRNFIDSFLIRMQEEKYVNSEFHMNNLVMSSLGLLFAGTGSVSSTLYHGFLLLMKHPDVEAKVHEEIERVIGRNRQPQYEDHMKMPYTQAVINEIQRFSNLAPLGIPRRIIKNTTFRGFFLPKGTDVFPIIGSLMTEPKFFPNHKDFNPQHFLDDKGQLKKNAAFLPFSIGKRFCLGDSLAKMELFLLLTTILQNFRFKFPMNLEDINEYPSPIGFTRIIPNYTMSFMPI
# Chain of human CYP2C9, CYP2C9 (gene 1559) (P11712 whole entry, looked up): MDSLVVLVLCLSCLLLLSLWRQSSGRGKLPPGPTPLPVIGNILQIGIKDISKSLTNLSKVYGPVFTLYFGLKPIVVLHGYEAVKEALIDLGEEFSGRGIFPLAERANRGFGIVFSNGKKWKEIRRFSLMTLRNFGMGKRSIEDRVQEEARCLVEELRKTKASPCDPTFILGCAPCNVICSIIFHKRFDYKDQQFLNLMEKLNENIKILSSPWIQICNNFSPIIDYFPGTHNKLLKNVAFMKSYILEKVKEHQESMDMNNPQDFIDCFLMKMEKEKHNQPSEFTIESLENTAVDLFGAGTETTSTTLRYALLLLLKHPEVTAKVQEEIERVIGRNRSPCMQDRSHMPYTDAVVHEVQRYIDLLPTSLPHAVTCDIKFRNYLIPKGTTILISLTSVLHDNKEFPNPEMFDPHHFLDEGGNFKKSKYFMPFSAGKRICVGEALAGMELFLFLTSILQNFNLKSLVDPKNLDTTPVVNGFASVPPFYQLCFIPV
# Chain of rat CYP2A1, Cyp2a1 (gene 24894) (P11711 whole entry, looked up): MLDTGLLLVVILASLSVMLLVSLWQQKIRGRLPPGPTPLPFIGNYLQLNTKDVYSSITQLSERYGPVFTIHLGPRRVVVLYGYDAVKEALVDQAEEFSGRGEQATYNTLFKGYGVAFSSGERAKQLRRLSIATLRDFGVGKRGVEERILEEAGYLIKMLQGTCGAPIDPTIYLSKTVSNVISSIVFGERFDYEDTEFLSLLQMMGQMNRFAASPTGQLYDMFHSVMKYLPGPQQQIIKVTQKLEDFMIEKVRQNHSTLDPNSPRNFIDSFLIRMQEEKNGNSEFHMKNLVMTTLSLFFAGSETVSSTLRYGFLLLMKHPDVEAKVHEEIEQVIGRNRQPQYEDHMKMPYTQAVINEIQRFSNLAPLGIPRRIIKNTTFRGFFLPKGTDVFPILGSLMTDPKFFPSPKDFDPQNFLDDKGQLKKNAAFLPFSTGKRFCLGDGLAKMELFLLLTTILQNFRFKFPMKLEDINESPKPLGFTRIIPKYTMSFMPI
# Chain of rat CYP2C13, Cyp2c13 (gene 171521) (P20814 whole entry, looked up): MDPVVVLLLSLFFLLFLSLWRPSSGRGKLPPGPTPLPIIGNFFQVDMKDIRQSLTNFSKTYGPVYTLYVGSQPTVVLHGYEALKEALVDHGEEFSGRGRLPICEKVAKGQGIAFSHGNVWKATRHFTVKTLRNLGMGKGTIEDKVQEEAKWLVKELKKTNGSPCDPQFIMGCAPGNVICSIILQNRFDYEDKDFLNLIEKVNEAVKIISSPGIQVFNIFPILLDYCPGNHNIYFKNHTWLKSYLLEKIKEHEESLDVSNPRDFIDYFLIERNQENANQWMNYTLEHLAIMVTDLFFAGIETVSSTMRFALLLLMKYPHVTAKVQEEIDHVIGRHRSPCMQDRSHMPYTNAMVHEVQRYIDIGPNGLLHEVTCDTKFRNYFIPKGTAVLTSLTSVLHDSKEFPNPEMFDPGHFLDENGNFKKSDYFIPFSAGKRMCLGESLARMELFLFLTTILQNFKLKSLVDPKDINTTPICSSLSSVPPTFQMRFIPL
# Chain of rat CYP2C11, Cyp2c11 (gene 29277) (P08683 whole entry, looked up): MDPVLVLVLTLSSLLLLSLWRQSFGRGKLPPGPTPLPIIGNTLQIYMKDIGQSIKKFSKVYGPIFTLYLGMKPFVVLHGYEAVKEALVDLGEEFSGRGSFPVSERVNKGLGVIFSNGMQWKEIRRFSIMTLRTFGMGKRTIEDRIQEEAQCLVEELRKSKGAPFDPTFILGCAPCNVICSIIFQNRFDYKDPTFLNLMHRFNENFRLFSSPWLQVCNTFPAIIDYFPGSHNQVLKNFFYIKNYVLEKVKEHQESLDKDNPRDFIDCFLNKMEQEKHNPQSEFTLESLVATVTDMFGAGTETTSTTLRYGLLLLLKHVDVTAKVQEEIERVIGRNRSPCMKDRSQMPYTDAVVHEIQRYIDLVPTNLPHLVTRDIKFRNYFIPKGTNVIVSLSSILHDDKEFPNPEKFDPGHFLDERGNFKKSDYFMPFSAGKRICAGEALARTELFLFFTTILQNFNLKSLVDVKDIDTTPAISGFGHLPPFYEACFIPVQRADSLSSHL
# Chain of rat CYP2D2, Cyp2d26 (gene 25053) (P10634 whole entry, looked up): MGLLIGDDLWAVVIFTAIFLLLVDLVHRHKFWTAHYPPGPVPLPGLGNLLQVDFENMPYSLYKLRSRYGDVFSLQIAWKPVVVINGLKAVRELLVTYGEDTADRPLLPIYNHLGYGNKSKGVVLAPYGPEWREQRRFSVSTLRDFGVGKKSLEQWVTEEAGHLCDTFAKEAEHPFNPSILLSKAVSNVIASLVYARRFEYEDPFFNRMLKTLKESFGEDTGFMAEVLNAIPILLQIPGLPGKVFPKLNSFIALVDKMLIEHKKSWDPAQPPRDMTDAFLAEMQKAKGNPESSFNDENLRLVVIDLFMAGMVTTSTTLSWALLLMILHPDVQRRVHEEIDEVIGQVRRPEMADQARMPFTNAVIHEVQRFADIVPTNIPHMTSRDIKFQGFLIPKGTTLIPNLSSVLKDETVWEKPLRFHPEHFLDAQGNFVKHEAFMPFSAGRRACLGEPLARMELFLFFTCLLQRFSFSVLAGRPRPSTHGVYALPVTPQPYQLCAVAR
# Chain of rat CYP2D1, Cyp2d1 (gene 266684) (P10633 whole entry, looked up): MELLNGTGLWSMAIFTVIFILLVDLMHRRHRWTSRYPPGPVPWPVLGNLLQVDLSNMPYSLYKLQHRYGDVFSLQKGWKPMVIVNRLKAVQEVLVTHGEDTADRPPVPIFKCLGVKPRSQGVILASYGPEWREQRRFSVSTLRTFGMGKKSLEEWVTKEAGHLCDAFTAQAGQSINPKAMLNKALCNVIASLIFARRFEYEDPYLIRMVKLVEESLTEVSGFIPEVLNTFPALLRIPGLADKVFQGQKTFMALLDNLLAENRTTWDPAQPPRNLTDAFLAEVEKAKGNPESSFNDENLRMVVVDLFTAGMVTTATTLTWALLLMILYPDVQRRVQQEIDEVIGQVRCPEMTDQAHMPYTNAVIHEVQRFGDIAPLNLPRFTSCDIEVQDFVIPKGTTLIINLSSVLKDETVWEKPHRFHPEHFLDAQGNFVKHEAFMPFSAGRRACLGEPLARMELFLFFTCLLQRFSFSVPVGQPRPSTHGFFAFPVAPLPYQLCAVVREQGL
# Chain of human CYP2D6, CYP2D6 (gene 1565) (P10635 whole entry, looked up): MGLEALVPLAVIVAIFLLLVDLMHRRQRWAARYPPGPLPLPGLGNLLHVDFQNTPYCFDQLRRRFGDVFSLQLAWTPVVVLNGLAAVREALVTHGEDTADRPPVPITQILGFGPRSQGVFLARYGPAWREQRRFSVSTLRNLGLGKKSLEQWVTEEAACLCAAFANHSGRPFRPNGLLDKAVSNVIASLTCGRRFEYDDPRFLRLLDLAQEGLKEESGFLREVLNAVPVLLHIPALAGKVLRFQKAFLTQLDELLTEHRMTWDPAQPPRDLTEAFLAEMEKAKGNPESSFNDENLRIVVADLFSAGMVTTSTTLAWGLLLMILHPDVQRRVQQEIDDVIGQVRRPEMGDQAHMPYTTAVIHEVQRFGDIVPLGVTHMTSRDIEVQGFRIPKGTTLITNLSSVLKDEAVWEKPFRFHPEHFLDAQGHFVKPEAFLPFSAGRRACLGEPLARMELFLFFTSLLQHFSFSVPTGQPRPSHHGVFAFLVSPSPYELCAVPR
smiles,measurement,setting,value
O=C1c2ccccc2C(=O)N1SC(Cl)(Cl)Cl,AC50,[1],0.245 µM (active)
same,outcome,[2],inactive
same,outcome,[3],inactive
CC(C)(C)C(O)C(Oc1ccc(Cl)cc1)n1cncn1 (stereo not given),AC50,[4],5.02 µM (active) and 7.84 µM (active)
same,outcome,[4],inactive
same,outcome,[5],inactive
same,AC50,[3],1.29 µM (active) and 1.71 µM (active) and 1.18 µM (active)
same,AC50,[6],3.66 µM (active)
same,AC50,[7],0.32 µM (active)
same,AC50,"rat CYP2B1, gene 24300",5.58 µM (active)
same,AC50,[8],4.45 µM (active)
same,AC50,[9],1.3 µM (active)
same,AC50,"rat CYP3A1, gene 25642",5.65 µM (active)
same,AC50,[10],8.09 µM (active)
C[C@H]1[C@H](c2ccc(Cl)cc2)SC(=O)N1C(=O)NC1CCCCC1,AC50,[3],7.38 µM (active)
CC[C@H](C)[C@H]1O[C@]2(C=C[C@@H]1C)C[C@@H]1C[C@@H](C/C=C(\C)[C@@H](O[C@H]3C[C@H](OC)[C@@H](O[C@H]4C[C@H](OC)[C@@H](O)[C@H](C)O4)[C@H](C)O3)[C@@H](C)/C=C/C=C3\CO[C@@H]4[C@H](O)C(C)=C[C@@H](C(=O)O1)[C@]34O)O2 (tested in a mixture with another compound),AC50,[1],2.79 µM (active)
same,AC50,[11],5.47 µM (active)
same,AC50,[3],6.36 µM (active)
same,AC50,[6],12.7 µM (active)
same,outcome,[7],inactive
same,outcome,"rat CYP2B1, gene 24300",inactive
same,AC50,[9],10 µM (active)
same,AC50,[12],2.23 µM (active)
same,AC50,"rat CYP3A1, gene 25642",8.86 µM (active)
CCOC1Oc2ccc(OS(C)(=O)=O)cc2C1(C)C (stereo not given),AC50,[3],3.56 µM (active)
same,AC50,[7],6.21 µM (active)
same,AC50,[8],4.18 µM (active)
same,AC50,[9],7.5 µM (active)
same,outcome,[13],inactive
same,AC50,"rat CYP3A1, gene 25642",6.95 µM (active)
CCOCN(C(=O)CCl)c1c(C)cccc1CC,AC50,[3],5.09 µM (active)
same,AC50,"rat CYP2C6, gene 293989",10 µM (active)
Oc1ccc(Cl)cc1Cc1ccccc1,outcome,[14],inactive
same,AC50,[2],10 µM (active)
same,AC50,[4],6.54 µM (active) [middle of 7 runs]
same,outcome,[5],inactive
same,AC50,[3],3.27 µM (active) [middle of 7 runs]
same,AC50,[6],5.61 µM (active)
same,AC50,"rat CYP2B1, gene 24300",6.42 µM (active)
same,AC50,[8],7.16 µM (active)
same,AC50,"rat CYP2C6, gene 293989",5.19 µM (active)
same,AC50,[9],6.35 µM (active)
same,AC50,[13],10 µM (active)
same,AC50,[12],5.11 µM (active)
same,AC50,"rat CYP3A1, gene 25642",8.2 µM (active)
